target: PUM1 PUF domain R3-CRC (Homo sapiens, UniProt Q14671 828-1176, Q939C); experiment: yeast three-hybrid, YBZ-1, SC-Leu-His + 0.5 mM 3-AT, 4 days; conditions: tags: N-Gal4 AD-HA kept; label: inside an RPR1-promoter hybrid RNA with tandem MS2 sites; ssRNA
Outline: (§1)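 The interaction score is the log change in variant frequency from input to selection. Scores were computed in log2 with a pseudocount of 1 for absent variants, using Illumina sequencing of PCR-amplified repeat regions. The input came from four days on SC-Leu and the selection from four days on SC-Leu-His + 0.5 mM 3-AT. The cells were strain YBZ-1 (LexA–MS2 coat fusion, HIS3 reporter) co-expressing Pumilio-1 PUF domain libraries and matching RNA elements from a centromeric plasmid.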

Sequence	binding signal
GGCUAGAACUAGUGGAUCCCCCGGCGCCCGGCGGCUCGAGCCCGGGUAAGUGUAAGUAGUCUGCAUGCCGCCGGGCGCCAUGCCUGCAGGUCGACUCUAGAAAACAUG	2.62 log2 enrichment (interaction score)
GGCUAGAACUAGUGGAUCCCCCGGCGCCCGGCGGCUCGAGCCCGGGUAAGUGUAAAUAGUCUGCAUGCCGCCGGGCGCCAUGCCUGCAGGUCGACUCUAGAAAACAUG	2.51 log2 enrichment (interaction score)
GGCUAGAACUAGUGGAUCCCCCGGCGCCCGGCGGCUCGAGCCCGGGUAAGUGUAAUUAGUCUGCAUGCCGCCGGGCGCCAUGCCUGCAGGUCGACUCUAGAAAACAUG	2.22 log2 enrichment (interaction score)

target: PUM1 PUF domain R4-VPS (Homo sapiens, UniProt Q14671 828-1176, N971V;H972P;Q975S); experiment: as above; conditions: tags: N-Gal4 AD-HA kept; label: inside an RPR1-promoter hybrid RNA with tandem MS2 sites; ssRNA
Outline: as §1

Sequence	binding signal
GGCUAGAACUAGUGGAUCCCCCGGCGCCCGGCGGCUCGAGCCCGGGUAAGUGUAUAUAGUCUGCAUGCCGCCGGGCGCCAUGCCUGCAGGUCGACUCUAGAAAACAUG	2.93 log2 enrichment (interaction score)
GGCUAGAACUAGUGGAUCCCCCGGCGCCCGGCGGCUCGAGCCCGGGUAAGUGUAAAUAGUCUGCAUGCCGCCGGGCGCCAUGCCUGCAGGUCGACUCUAGAAAACAUG	1.66 log2 enrichment (interaction score)
GGCUAGAACUAGUGGAUCCCCCGGCGCCCGGCGGCUCGAGCCCGGGUAAGUGUACAUAGUCUGCAUGCCGCCGGGCGCCAUGCCUGCAGGUCGACUCUAGAAAACAUG	2.28 log2 enrichment (interaction score)

Source: PMC8384837, “Expanding the binding specificity for RNA recognition by a PUF domain”
